The values that follow are results of earlier work, collected in PubChem BioAssay AID977611.

For orientation: Kd means the free concentration of one partner at which half of the binding sites on the other are occupied at equilibrium, for simple one-to-one binding.

This series in a line: PubChem AID 977611. To be noted: PDB protein-ligand complexes, literature Kd.

Among all 3,900 compounds or so, about 3,900 (100%) were called active. No cut-off is given here; in the data, nearly all actives have Kd up to about 4200 µM. So high a share suggests a set chosen from earlier hits. The list shows a part of the results. Where a SMILES comes first, the peptide text is derived from it. Non-standard residues stand in square brackets, D forms with d. Square brackets hold non-standard residues; d marks the D form. Residues, ends and D or L forms follow the SMILES beside them. Peptide text beside a SMILES is read from it. [ ]: non-standard residue; d: D form. * marks the point of attachment. Orn(CH(NH2)2) = NC(N)NCCC[C@H](N)C(=O)O; AMC = Cc1cc(=O)oc2cc(N*)ccc12; pGlu = O=C1CC[C@@H](C(=O)O)N1

Turning to `C[C@H](NC(=O)[C@@H]1CCCN1)C(=O)N[C@@H](CCCNC(N)N)C(=O)N1CCC[C@H]1C(=O)N1CCC[C@H]1C(=O)N[C@@H](CCCCN)C(=O)N1CCC[C@H]1C(=O)N[C@@H](CCCNC(N)N)C(=O)N1CCC[C@H]1C(=O)N[C@@H](CCCNC(N)N)C(=O)N[C@@H](CCCNC(N)N)C(=O)O` (H-PA[Orn(CH(NH2)2)]PPKP[Orn(CH(NH2)2)]P[Orn(CH(NH2)2)][Orn(CH(NH2)2)]-OH), the Kd (protein: SH3-domain of CIN85, PDB entry 2bz8) was 2500 nM (active).
For `CC(C)C[C@H](NC(=O)[C@@H]1CCC(=O)N1)C(=O)N[C@@H](Cc1ccc(O)cc1)C(=O)N[C@@H](CCC(=O)O)C(=O)N[C@H](C=O)CC(N)=O` (tested in a mixture with another compound) ([pGlu]LYEN-aldehyde), the Kd (protein: Sortilin, PDB entry 4po7) is 85 nM (active).
H-PDYFL-OH: the Kd (protein: Serine/threonine-protein phosphatase 2A activator PTPA, PDB entry 4ny3) was 49500 nM (active).
With `CC(C)C[C@H](NC(=O)[C@H](CCCCN)NC(=O)[C@H](CCCCN)NC(=O)[C@H](CC(C)C)NC(=O)[C@@H]1CCCN1C(=O)[C@H](CCCCN)NC(=O)[C@@H]1CCCN1)C(=O)N[C@@H](CCCNC(N)N)C(=O)N[C@@H](Cc1ccccc1)C(=O)N[C@@H](CC(=O)O)C(=O)O` (H-PKPLKKL[Orn(CH(NH2)2)]FD-OH), for the setting “protein: phospho-CDK2/cyclin A, PDB entry 1h25”, the Kd is 1800 nM (active).
Regarding `CC(C)C[C@H](NC(=O)[C@@H](NC(=O)[C@@H](N)[C@@H](C)O)C(C)C)C(=O)NCC(=O)N[C@@H](CCCCN)C(=O)N[C@@H](CCCNC(N)N)C(=O)N[C@@H](CCCCN)C(=O)O` (H-TVLGK[Orn(CH(NH2)2)]K-OH), for the setting “protein: IMPORTIN SUBUNIT ALPHA-1A, PDB entry 4b8p”, the Kd is 140 nM (active).
For `CC(C)C[C@H](N)C(=O)NCC(=O)N[C@@H](CCCCN)C(=O)N[C@@H](CCCNC(N)N)C(=O)N[C@@H](CCCCN)C(=O)N[C@@H](Cc1ccc(O)cc1)C(=O)O` (H-LGK[Orn(CH(NH2)2)]KY-OH), the Kd (protein: IMPORTIN SUBUNIT ALPHA-2, PDB entry 4ba3) is 2900 nM (active).
As for `CC(C)C[C@H](NC(=O)[C@@H](NC(=O)[C@@H](N)CO)C(C)C)C(=O)NCC(=O)N[C@@H](CCCCN)C(=O)N[C@@H](CCCNC(N)N)C(=O)N[C@@H](CCCCN)C(=O)N[C@@H](CCCNC(N)N)C(=O)N[C@@H](Cc1cnc[nH]1)C(=O)O` (H-SVLGK[Orn(CH(NH2)2)]K[Orn(CH(NH2)2)]H-OH), under “protein: IMPORTIN SUBUNIT ALPHA-1A, PDB entry 2yns”, the Kd was 25 nM (active).
Regarding `CSCC[C@H](NC(=O)[C@H](Cc1cnc[nH]1)NC(=O)[C@H](CCC(N)=O)NC(=O)[C@H](CCCNC(N)N)NC(=O)[C@H](CCC(=O)O)NC(=O)[C@H](Cc1ccccc1)NC(=O)[C@H](CCCCN)NC(=O)[C@H](C)NC(=O)[C@H](C)NC(=O)[C@H](C)NC(=O)[C@@H](NC(=O)[C@H](CCC(=O)O)NC(=O)[C@@H](N)CCCCN)[C@@H](C)O)C(=O)N[C@@H](CC(=O)O)C(=O)N[C@@H](CO)C(N)=O` (H-KETAAAKFE[Orn(CH(NH2)2)]QHMDS-NH2), the Kd by setting is: (protein: Ribonuclease S(RNase S), PDB entry 1j7z) 20 nM (active); (protein: Ribonuclease S(RNase S), PDB entry 1j80) 300 nM (active); (protein: Ribonuclease S(RNase S), PDB entry 1j81) 80 nM (active).
In the case of `CSCC[C@H](NC(=O)[C@H](CC(C)C)NC(=O)[C@H](CCCCN)NC(=O)[C@H](CCCCN)NC(=O)[C@H](Cc1cnc[nH]1)NC(=O)[C@H](CCCNC(N)N)NC(=O)[C@@H](N)CO)C(=O)N[C@@H](Cc1ccccc1)C(=O)N[C@@H](CCCCN)C(=O)O` (H-S[Orn(CH(NH2)2)]HKKLMFK-OH), where the note is “protein: phospho-CDK2/cyclin A, PDB entry 1h26”, the Kd was 2900 nM (active).
In the case of `CC(C)C[C@H](N)C(=O)NCC(=O)N[C@@H](CCCCN)C(=O)N[C@@H](CCCNC(N)N)C(=O)N[C@@H](CCCCN)C(=O)N[C@@H](CCCNC(N)N)C(=O)N[C@@H](Cc1cnc[nH]1)C(=O)O` (H-LGK[Orn(CH(NH2)2)]K[Orn(CH(NH2)2)]H-OH), the Kd (protein: IMPORTIN SUBUNIT ALPHA, PDB entry 2ynr) was 1700 nM (active).
As for `CC(=O)NCCCC[C@H](NC(=O)[C@H](CCCCN)NC(=O)[C@H](Cc1cnc[nH]1)NC(=O)[C@H](CCCNC(N)N)NC(C)=O)C(=O)Nc1ccc2c(C)cc(=O)oc2c1` (Ac-[Orn(CH(NH2)2)]HKK(Ac)-{AMC}), the Kd (protein: NAD-dependent protein deacetylase sirtuin-3, mitochondrial, PDB entry 4fz3) is 184000 nM (active).
On to `NC1=NC(=O)c2ccccc2C1`, for which the dissociation constant (Kd) (protein: proCaspase-6, PDB entry 4n6g) was 3400 nM (active).
For `CN(C)C1=NC(=O)c2ccccc2C1`, the Kd (protein: Caspase-6, PDB entry 4n7j) is 3400 nM (active).
Turning to `CCCCCCCCCCCCCCCC(=O)OC[C@@H](CO[P+](O)(O)OC1[C@H](O)[C@H](O[P+](O)(O)O)C(O[P+](O)(O)O)[C@H](O[P+](O)(O)O)[C@H]1O)OC(=O)CCCCCCCCCCCCCCC` (stereo partly specified), for the setting “protein: Steroidogenic factor 1 SF-1, PDB entry 4qjr”, the Kd is 80 nM (active).
For the compound `CCCCCCCCCCCCCCCC(=O)OC[C@@H](CO[P+](O)(O)O[C@@H]1[C@H](O)[C@H](O)[C@@H](O[P+](O)(O)O)[C@H](O[P+](O)(O)O)[C@H]1O)OC(=O)CCCCCCCCCCCCCCC`, under “protein: Steroidogenic factor 1 SF-1, PDB entry 4qk4”, the Kd was 250 nM (active).
With H-ATPAWN-OH, the Kd (protein: mRNA-capping enzyme subunit beta Pct1, PDB entry 4pn1) is 680 nM (active).
For H-NDWLLPSY-OH, the Kd (protein: Microtubule-associated protein 1 light chain 3 (C32I, C119S, C122S mutation), PDB entry 4eoy) is 326 nM (active).
In the case of H-ANSNNPDWDF-OH, the Kd (protein: Humanized KR127 Fab, PDB entry 2eh8) is 11 nM (active).
For H-GASDGSGWSSENNPW-OH, the Kd (protein: protein TolB, PDB entry 2ivz) is 920 nM (active).
